Glioma ERSR ind: induces the endoplasmic reticulum stress response in human glioma cells; U87-MG GRP78 promoter luciferase reporter, 16 h; 0.02% of 420,000 active; Potency, µM, usual class: activators; active means well fitted activation curve with a large enough effect; inconclusive means small, poorly fitted or top-dose-only effect; inactive means no such curve, though single readings can be large or run the other way; further: series mostly up to about 76 µM; nearly all actives have a fitted effect of over 35% in size
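Stably transfected U87-MG glioma cells carrying a GRP78-based luciferase sensor; 16 h compound incubation. Luminescence end-point read 10 min after Bright-Glo addition at room temperature.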
TRHR agonist: TRH receptor (human) agonism | P34981 | TRHR cells, calcium flux fluo-8, FDSS agonist mode | activation, % at 2 µM | 0.18% of 360,000 active
Target sequence (P34981 whole entry, looked up): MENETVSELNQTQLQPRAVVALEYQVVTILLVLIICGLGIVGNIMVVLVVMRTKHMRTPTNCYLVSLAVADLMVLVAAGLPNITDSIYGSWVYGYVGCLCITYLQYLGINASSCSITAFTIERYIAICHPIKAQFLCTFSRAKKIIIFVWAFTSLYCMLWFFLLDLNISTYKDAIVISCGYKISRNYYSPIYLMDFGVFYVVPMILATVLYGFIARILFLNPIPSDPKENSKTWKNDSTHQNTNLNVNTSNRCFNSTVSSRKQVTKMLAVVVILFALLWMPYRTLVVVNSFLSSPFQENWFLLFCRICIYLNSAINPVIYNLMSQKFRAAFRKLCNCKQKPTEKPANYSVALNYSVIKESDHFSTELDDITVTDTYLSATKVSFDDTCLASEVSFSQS
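Read-out: compound-evoked intracellular calcium rise in TRHR cells, fluo-8 dye, kinetic FDSS fluorescence at 1 s/cycle following a 10-cycle baseline. Cells cultured overnight before dye loading (30 min–1.5 h, RT).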
D1 PAM: enhances dopamine response at the human D1 receptor; 0.036% of 360,000 active; potentiation, % at 10 µM; P21728; HEK293 TREx D1 cells, calcium flux, dopamine EC20 potentiation; in the data active means potentiation above about 30%
TRHR PAM: allosteric enhancers of human TRH receptor | P34981 | TRHR cells, fluo-8 calcium fluorescence, EC20 TRH enhancement | enhancement, % at 2 µM | 0.66% of 360,000 active | AID 493056; in the data active means enhancement above about 30%
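TRHR-expressing cells loaded with fluo-8 calcium dye were read kinetically (ex 480/em 530) during compound addition, then stimulated with an EC20 of TRH (10 nM final). Enhancement of the Gq-mediated intracellular calcium response was scored.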
D1 ag: activates the human D1 dopamine receptor | activation, % at 2 µM | 1% of 360,000 active | AID 504660 | HEK293 T-REx D1 cells, calcium flux, agonist mode | P21728
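Tetracycline-induced HEK293 TREx D1 cells, force-coupled to calcium signalling, were dye-loaded with a no-wash calcium kit. Compound was pin-added after a 10 s baseline. Fluorescence was read kinetically at 1 cycle/s for 180 s, with calcium rises flagged as agonism.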
D1 antagonist: blocks dopamine activation of the human D1 receptor; HEK293 TREx D1 cells, calcium flux, dopamine EC80; active compounds read low; activity change, negative = inhibition, % at 10 µM; 3.2% of 360,000 active; in the data active means activity change below about -30%
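Cells carrying a force-coupled, tetracycline-inducible human D1 receptor report calcium flux. Each well gets a 10 s baseline, compound with 180 s monitoring, then an EC80 dopamine stimulus with a second 180 s kinetic read.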
A number is an active result; ! = not active in a repeat. A selection: hits, their analogues and other compounds. The true share with any hit is near 4%. Unless noted, no stated cut-off is given here; in the data, active means activation above about 30%; inactive means the rest.

Results for CCCC(=O)Nc1cccc(NC(=O)c2ccc(C)c([N+](=O)[O-])c2)c1 ?
Glioma ERSR ind: inactive; TRHR agonist: inactive; D1 PAM: inactive; TRHR PAM: inactive; D1 ag: inactive; D1 antagonist: -33.5

Results for CCOC(=O)CCC(NC(=O)CCC(=O)NC(CCC(=O)OCC)C(=O)OCC)C(=O)OCC (configuration not stated) ?
Glioma ERSR ind: inactive; TRHR agonist: inactive; D1 PAM: inactive; TRHR PAM: 30.6; D1 ag: inactive; D1 antagonist: inactive

Results for CCOc1ccccc1NC(=O)CN(c1ccc(OC)cc1OC)S(=O)(=O)c1ccccc1[N+](=O)[O-] ?
Glioma ERSR ind: inactive; TRHR agonist: inactive; D1 PAM: inactive; TRHR PAM: inactive; D1 ag: inactive; D1 antagonist: -44.2

How did Cc1nn(CC(=O)N2CCN(C)CC2)c(=O)c2ccccc12 do in these assays?
Glioma ERSR ind: inactive; TRHR agonist: inactive; D1 PAM: inactive; TRHR PAM: inactive; D1 ag: inactive; D1 antagonist: inactive

Results for CCc1cccc(C)c1NC(=O)CSc1nc2ccccc2n1CC(=O)N(C)C ?
Glioma ERSR ind: inactive; TRHR agonist: inactive; D1 PAM: inactive; TRHR PAM: inactive; D1 ag: inactive; D1 antagonist: -35.2

What do the screens show for `O=C(CCn1ccc2cc(S(=O)(=O)N3CCCC3)ccc21)NCc1ccccc1Cl`?
Glioma ERSR ind: inactive; TRHR agonist: inactive; D1 PAM: inactive; TRHR PAM: inactive; D1 ag: inactive; D1 antagonist: inactive

How did COc1ccc(NC(=O)C(C)N(c2ccccc2)S(C)(=O)=O)cc1 (configuration not stated) do in these assays?
Glioma ERSR ind: inactive; TRHR agonist: inactive; D1 PAM: inactive; TRHR PAM: inactive; D1 ag: inactive; D1 antagonist: inactive

How did COc1ccccc1NC(=O)c1ccccc1C(=O)Nc1ccccc1OC do in these assays?
Glioma ERSR ind: inactive; TRHR agonist: inactive; D1 PAM: inactive; TRHR PAM: inactive; D1 ag: inactive; D1 antagonist: inactive

How did COc1cccc(N/C(N)=N/c2nc(C(F)(F)F)cc(C(F)(F)F)n2)c1 do in these assays?
Glioma ERSR ind: inactive; TRHR agonist: inactive; D1 PAM: inactive; TRHR PAM: inactive; D1 ag: inactive; D1 antagonist: inactive

Results for Cc1cc(C)cc(NC(=O)C(=O)NCCCN2CCOCC2)c1 ?
Glioma ERSR ind: inactive; TRHR agonist: inactive; D1 PAM: inactive; TRHR PAM: inactive; D1 ag: inactive; D1 antagonist: -79!

Results for O=C(CSc1ccc(Cl)cc1)N/N=C/c1ccc([N+](=O)[O-])o1 ?
Glioma ERSR ind: inactive; TRHR agonist: inactive; D1 PAM: inactive; TRHR PAM: inactive; D1 ag: inactive; D1 antagonist: -33.6

What do the screens show for `CCN(CC)C(=O)CN1C(=O)NC2(CCc3ccccc3C2)C1=O` (configuration not stated)?
Glioma ERSR ind: inactive; TRHR agonist: inactive; D1 PAM: inactive; TRHR PAM: inactive; D1 ag: inactive; D1 antagonist: inactive

How did O=C(NCCCN1CCN(c2ccc(F)cc2)CC1)c1sc2ncccc2c1-n1cccc1 do in these assays?
Glioma ERSR ind: inactive; TRHR agonist: inactive; D1 PAM: inactive; TRHR PAM: inactive; D1 ag: inactive; D1 antagonist: -37

How did O=C(CN1N=C(c2ccc(Cl)cc2)CCC1=O)NCCc1ccc(Cl)cc1 do in these assays?
Glioma ERSR ind: inactive; TRHR agonist: inactive; D1 PAM: inactive; TRHR PAM: inactive; D1 ag: inactive; D1 antagonist: inactive

Results for CCn1nc(C(=O)Nc2ccc(Cl)c(S(=O)(=O)N3CCOCC3)c2)c2ccccc2c1=O ?
Glioma ERSR ind: inactive; TRHR agonist: inactive; D1 PAM: inactive; TRHR PAM: inactive; D1 ag: inactive; D1 antagonist: -37

What do the screens show for `Cc1ccc2cc(CCNC(=O)c3cccs3)c(=O)[nH]c2c1C`?
Glioma ERSR ind: inactive; TRHR agonist: inactive; D1 PAM: inactive; TRHR PAM: inactive; D1 ag: inactive; D1 antagonist: -30.6

How did O=C1CCCc2nc(N3CCN(C(c4ccccc4)c4ccccc4)CC3)ncc21 do in these assays?
Glioma ERSR ind: inactive; TRHR agonist: inactive; D1 PAM: inactive; TRHR PAM: inactive; D1 ag: inactive; D1 antagonist: inactive

How did CN(C)c1ccc(P(=O)(OC2CCCCC2)C(Nc2ccccc2)c2cccnc2)cc1 (configuration not stated) do in these assays?
Glioma ERSR ind: inactive; TRHR agonist: inactive; D1 PAM: inactive; TRHR PAM: inactive; D1 ag: inactive; D1 antagonist: inactive

What do the screens show for `COc1ccccc1N1CC(C)(C)C(=O)N(C(=O)c2ccc(C)cc2)C1=S`?
Glioma ERSR ind: 25µM; TRHR agonist: inactive; D1 PAM: inactive; TRHR PAM: inactive; D1 ag: inactive; D1 antagonist: -45

What do the screens show for `COc1ccc(COc2ncnc3ccc(Br)cc23)cc1F`?
Glioma ERSR ind: inactive; TRHR agonist: inactive; D1 PAM: 31.7; TRHR PAM: inactive; D1 ag: inactive; D1 antagonist: inactive

How did CC(C)CC(=O)NC(Nc1ccc([N+](=O)[O-])cc1)C(Cl)(Cl)Cl (configuration not stated) do in these assays?
Glioma ERSR ind: inactive; TRHR agonist: inactive; D1 PAM: inactive; TRHR PAM: inactive; D1 ag: inactive; D1 antagonist: -40

Results for Cn1nc(C(F)(F)F)c(-c2ccc(F)cc2)c1NC(=O)Nc1ccc(F)cc1 ?
Glioma ERSR ind: inactive; TRHR agonist: inactive; D1 PAM: inactive; TRHR PAM: inactive; D1 ag: 31; D1 antagonist: -67

Results for Cc1cc(C)c2c(c1)/C(=N/NS(=O)(=O)c1ccccc1)CCC2 ?
Glioma ERSR ind: inactive; TRHR agonist: inactive; D1 PAM: inactive; TRHR PAM: inactive; D1 ag: inactive; D1 antagonist: -97

What do the screens show for `CCc1ccc(/C=C2/SC(=S)N(CCC(=O)Nc3cccc(C(=O)O)c3)C2=O)cc1`?
Glioma ERSR ind: inactive; TRHR agonist: inactive; D1 PAM: inactive; TRHR PAM: inactive; D1 ag: 68; D1 antagonist: inactive

How did Cc1ccc(C(C)C)c(OCCNCc2ccccc2)c1 do in these assays?
Glioma ERSR ind: inactive; TRHR agonist: inactive; D1 PAM: inactive; TRHR PAM: inactive; D1 ag: 53; D1 antagonist: inactive

Results for CCc1ccccc1N1CCN(S(=O)(=O)c2ccc(F)c(C)c2)CC1 ?
Glioma ERSR ind: inactive; TRHR agonist: inactive; D1 PAM: inactive; TRHR PAM: inactive; D1 ag: inactive; D1 antagonist: -37

What do the screens show for `Cc1ccc(-n2nc3c(=O)n(C(C)C(=O)NCc4ccco4)nc(C)c3c2C)cc1` (configuration not stated)?
Glioma ERSR ind: inactive; TRHR agonist: inactive; D1 PAM: inactive; TRHR PAM: inactive; D1 ag: inactive; D1 antagonist: -35!

What do the screens show for `O=C(CNC(=O)C1COc2ccccc2O1)N/N=C\c1ccc(Cl)cc1` (configuration not stated)?
Glioma ERSR ind: inactive; TRHR agonist: inactive; D1 PAM: inactive; TRHR PAM: inactive; D1 ag: inactive; D1 antagonist: -36

How did COc1ccccc1N(C)S(=O)(=O)c1ccc(Cl)c(C(=O)OCc2c(C)noc2C)c1 do in these assays?
Glioma ERSR ind: inactive; TRHR agonist: inactive; D1 PAM: inactive; TRHR PAM: inactive; D1 ag: 31; D1 antagonist: inactive

What do the screens show for `CN(Cc1ccccc1)C(=O)COc1ccccc1Cl`?
Glioma ERSR ind: inactive; TRHR agonist: inactive; D1 PAM: inactive; TRHR PAM: inactive; D1 ag: inactive; D1 antagonist: inactive

Results for C/C(=N\NC(=O)c1cc(-c2ccc(Cl)s2)[nH]n1)c1ccncc1 ?
Glioma ERSR ind: inactive; TRHR agonist: inactive; D1 PAM: inactive; TRHR PAM: inactive; D1 ag: inactive; D1 antagonist: inactive

Assay outcomes (PubChem BioAssay)
